Reference: PubChem BioAssay (NCATS)
Results filed as inconclusive are left out. Activity calls are given as the source filed them. Unless noted, calls follow the shape of the dose curve; as a rule, active = well fitted curve in the direction sought with a large enough effect; inconclusive = small, poorly fitted or top-dose-only effect, or another doubt; inactive = no such curve, though single readings can be large; an effect the other way counts as inactive or inconclusive.

Legend:
[1] = S16 Schwann cell PMP22 intronic element firefly luciferase assay (AID 624032); also: nearly all actives have a fitted effect of over 30% in size
Summary of the method: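 Luciferase reporter of PMP22 intronic-element expression in stably transfected S16 rat Schwann cells, read by ONE-Glo luminescence after 24 h compound exposure at 37 C. Activity scaled between DMSO (0%) and positive-control PTC124; concentration-effect curves quality-classified.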

[2] = S16 Schwann cell PMP22 intronic element beta-lactamase assay (AID 624044; calls by dose curve; also: nearly all actives have a fitted effect of over 15% in size)
Summary of the method: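 Beta-lactamase reporter under a PMP22 intronic regulatory element in stable S16 rat Schwann cells; 24 h compound exposure. 460 nm blue signal normalized between DMSO (0%) and potassium clavulanate, with 535 nm FRET tracking viability; curves classed by r2 and response.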

[3] = test system: 3D7; assay: qHTS profiling for inhibitors of Plasmodium falciparum proliferation (AID 504749); also: nearly all actives have a fitted effect of over 60% in size; settings: P. falciparum in erythrocytes, SYBR Green DNA, 72 h; series mostly up to 12.8 µM
Summary of the method: (§1)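 In a 72 h erythrocytic culture (37 C, humidified, 5% CO2) at 2.5% hematocrit and 0.3% starting parasitemia, compounds were tested; SYBR Green I in detergent lysis buffer stained parasite DNA overnight.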

[4] = test system: CP192; assay: as above; settings: P. falciparum in erythrocytes, SYBR Green DNA, 72 h; series mostly up to 28.7 µM
Summary of the method: as §1

[5] = test system: CP194; assay: as above; settings: P. falciparum in erythrocytes, SYBR Green DNA, 72 h; series mostly up to 12.8 µM
Summary of the method: as §1

[6] = test system: CP203; assay: as above; settings: P. falciparum in erythrocytes, SYBR Green DNA, 72 h; series mostly up to 12.8 µM
Summary of the method: as §1

[7] = test system: CP215; assay: as above; settings: P. falciparum in erythrocytes, SYBR Green DNA, 72 h; series mostly up to 28.7 µM
Summary of the method: as §1

[8] = test system: CP260; assay: as above; settings: P. falciparum in erythrocytes, SYBR Green DNA, 72 h; series mostly up to 12.8 µM
Summary of the method: as §1

[9] = test system: CP266; assay: as above; settings: P. falciparum in erythrocytes, SYBR Green DNA, 72 h; series mostly up to 28.7 µM
Summary of the method: as §1

[10] = test system: CP297; assay: as above; settings: P. falciparum in erythrocytes, SYBR Green DNA, 72 h; series mostly up to 12.8 µM
Summary of the method: as §1

[11] = test system: DIV14; assay: as above; settings: P. falciparum in erythrocytes, SYBR Green DNA, 72 h; series mostly up to 12.8 µM
Summary of the method: as §1

[12] = test system: DIV17; assay: as above; settings: P. falciparum in erythrocytes, SYBR Green DNA, 72 h; series mostly up to 12.8 µM
Summary of the method: as §1

[13] = test system: GB4; assay: as above; settings: P. falciparum in erythrocytes, SYBR Green DNA, 72 h; series mostly up to 12.8 µM
Summary of the method: as §1

[14] = test system: PAD; assay: as above; settings: P. falciparum in erythrocytes, SYBR Green DNA, 72 h; series mostly up to 12.8 µM
Summary of the method: as §1

[15] = test system: TAB109; assay: as above; settings: P. falciparum in erythrocytes, SYBR Green DNA, 72 h; series mostly up to 12.8 µM
Summary of the method: as §1

[16] = test system: W2; assay: as above; settings: P. falciparum in erythrocytes, SYBR Green DNA, 72 h; series mostly up to 12.8 µM
Summary of the method: as §1

[17] = test system: ATS95; assay: as above; settings: P. falciparum in erythrocytes, SYBR Green DNA, 72 h; series mostly up to 12.8 µM
Summary of the method: as §1

[18] = qHTS Assay for Identification of Small Molecule Agonists for Thrombopoietin (TPO) Signaling Pathway (AID 917)
Summary of the method: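 Cell-based luciferase reporter screen. Mouse Ba/F3 line stably expressing human TPO receptor; IL-3 removed overnight before plating. Co-treatment with compound and EC50 TPO (26 pM), 24 hrs at 37 C, then luminescence.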

[19] = target: Cytochrome P450 3A4 (Homo sapiens) (UniProt P08684); assay: qHTS Assay for Activators of Cytochrome P450 3A4 (AID 885); also: nearly all actives have a fitted effect of over 65% in size
Sequence of Cytochrome P450 3A4 (Homo sapiens) (P08684 whole entry, looked up): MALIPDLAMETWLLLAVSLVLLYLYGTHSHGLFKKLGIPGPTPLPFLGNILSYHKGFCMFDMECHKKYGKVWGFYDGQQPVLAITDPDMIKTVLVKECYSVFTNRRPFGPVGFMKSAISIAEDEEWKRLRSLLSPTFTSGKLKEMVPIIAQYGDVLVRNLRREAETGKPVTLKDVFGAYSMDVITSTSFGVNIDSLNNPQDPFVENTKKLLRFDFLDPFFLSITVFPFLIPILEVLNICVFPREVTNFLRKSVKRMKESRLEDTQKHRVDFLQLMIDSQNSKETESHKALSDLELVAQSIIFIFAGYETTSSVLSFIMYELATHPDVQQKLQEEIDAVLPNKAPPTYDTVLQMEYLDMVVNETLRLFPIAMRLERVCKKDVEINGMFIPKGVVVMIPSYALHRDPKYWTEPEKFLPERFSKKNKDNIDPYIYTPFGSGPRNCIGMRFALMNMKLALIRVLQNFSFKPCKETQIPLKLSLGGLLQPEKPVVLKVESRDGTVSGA
Summary of the method: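 Human CYP3A4 dealkylates Luciferin-PPXE to luciferin, which luciferase detection converts to light. Substrate was at its KM (25uM), buffer 200mM KPO4, reaction 60 min at RT.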

Measured: Potency

CCN1C(=O)N[C@@H](c2ccccc2)C1=O
inactive: [1] | [2] | [3] | [4] | [5] | [6] | [7] | [8] | [9] | [10] | [11] | [12] | [13] | [14] | [15] | [16]

Cn1c(=O)c2c(ncn2C[C@@H](O)CO)n(C)c1=O
inactive: [1] | [2] | [3] | [17] | [4] | [5] | [6] | [7] | [8] | [9] | [10] | [11] | [12] | [13] | [14] | [15] | [16]

CN[C@@H](CC(C)C)C(=O)N[C@@H]1C(=O)N[C@H](CC(N)=O)C(=O)N[C@@H]2C(=O)N[C@H]3C(=O)N[C@H](C(=O)N[C@H](C(=O)O)c4cc(O)cc(O)c4-c4cc3ccc4O)[C@H](O)c3ccc(c(Cl)c3)Oc3cc2cc(c3O[C@H]2O[C@@H](CO)[C@@H](O)[C@@H](O)[C@@H]2O[C@@H]2C[C@](C)(N)[C@H](O)[C@H](C)O2)Oc2ccc(cc2Cl)[C@@H]1O
inactive: [1] | [3] | [17] | [4] | [5] | [6] | [7] | [8] | [9] | [10] | [11] | [12] | [13] | [14] | [15] | [16]

C[C@@](N)(Cc1ccc(O)cc1)C(=O)O
inactive: [18]

COc1ccc(C[C@@H]2c3cc(OC)c(OC)cc3CC[N@+]2(C)CCC(=O)OCCCCCOC(=O)CC[N@@+]2(C)CCc3cc(OC)c(OC)cc3[C@H]2Cc2ccc(OC)c(OC)c2)cc1OC
inactive: [19] | [2] | [3] | [17] | [5] | [6] | [7] | [8] | [9] | [10] | [11] | [12] | [13] | [14] | [15] | [16]
